# Hits are enriched below; roughly 1.8% of the tested compounds scored in any of these assays.
# BaF3 parental: parental Ba/F3 viability inhibition as JAK2V617F counter-screen; CellTiter-Glo ATP luminescence; inhibition, % at 5.6 µM; 220,000 compounds, 1.1% hits;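 active means inhibition above a per-campaign cutoff, the mean inhibition of all tested compounds plus 3 SD, cut at about 27% in these data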;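 further: 0% = DMSO wells and 100% = JAK Inhibitor I control wells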
# Ba/F3 V617F tox: reduce viability of Ba/F3 cells dependent on JAK2V617F; Ba/F3 EpoR-JAK2V617F viability, ATP luminescence; inhibition, % at 5.6 µM; 220,000 compounds, 1.1% hits;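 active means inhibition above the campaign mean plus 3 SD over all tested compounds, cut at about 24% in these data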;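 further: cytokine-independent growth of Ba/F3 cells driven by EpoR plus mutant JAK2; 0% = DMSO-treated cells and 100% = JAK inhibitor I control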
# IEC-6 tox-1: counter-screen for KLF5 inhibitors: cytotoxicity in IEC-6 cells. IEC-6 cytotoxicity, luminescence viability. inhibition, % at 5 µM. 290,000 compounds, 0.78% hits;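 further: 0% = plate median of test compound wells and 100% = cytotoxic reference compound wells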
# KLF5 inh: suppresses KLF5 promoter-driven expression; 290,000 compounds, 0.23% hits; DLD-1 KLF5 promoter-luciferase reporter, luminescence; inhibition, % at 5 µM; AID 1700;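 active means inhibition above a per-plate limit of that plate's mean compound inhibition plus 3 SD, cut at about 60% in these data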;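 further: 0% = DMSO wells and 100% = LY294002 at 200 µM; higher means less KLF5 promoter-driven luciferase light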
# APP transl inh: APP translation inhibition | SH-SY5Y APP 5'UTR-luciferase reporter, luminescence | inhibition, % at 2 µM | 190,000 compounds, 0.82% hits;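 active means inhibition above a set limit, derived from the sample mean plus 3 SD, cut at about 45% in these data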
# BaF3 tox 2: parental Ba/F3 viability inhibition for JAK2V617F counter-screen; AID 1520; CellTiter-Glo luminescence; cells kept alive by added IL-3; shares compounds with Ba/F3 V617F tox; 580 compounds, 31% hits; inhibition, % at 5.6 µM;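 active means cell growth inhibition above the hit limit set in the earlier mutant JAK2 cell screen, cut at about 27% in these data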;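 further: plate controls were DMSO-treated cells for no effect and JAK Inhibitor I control wells for full effect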
# JAK2V617F conf: confirmation: loss of viability in JAK2V617F-dependent Ba/F3 cells; 580 compounds, 66% hits; inhibition, % at 5.6 µM; Ba/F3 EpoR-JAK2V617F viability, CellTiter-Glo luminescence; AID 1521; shares compounds with Ba/F3 V617F tox;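 active means mean inhibition above the hit cutoff derived in the earlier primary screen, cut at about 25% in these data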;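 further: 0% = DMSO-treated cells and 100% = JAK inhibitor I control wells; higher means lower luminescence from reduced cell ATP and viability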
# KLF5 inh confirm: confirmation of KLF5 inhibitors. DLD-1 KLF5 promoter firefly luciferase reporter, luminescence. 610 compounds, 79% hits. inhibition, % at 4 µM. shares compounds with KLF5 inh;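 active means inhibition above a set limit taken from the earlier primary screen, cut at about 63% in these data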;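 further: 0% = DMSO wells and 100% = LY294002 at 200 µM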
# IEC-6 tox-2: counter-screen for KLF5 inhibitors: cytotoxicity in rat IEC-6 cells; inhibition, % at 4 µM; AID 1905; IEC-6 rat intestinal cells, viability luminescence; shares compounds with KLF5 inh; 610 compounds, 56% hits; in the data active means inhibition above about 23%;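 further: cells exposed to compounds for 48 hours before viability read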
# IEC-6 tox confirm: IEC-6 cytotoxicity, confirmation assay. shares compounds with IEC-6 tox-1. IEC-6 rat intestinal epithelial viability, luminescence. inhibition, % at 5 µM. 1,900 compounds, 63% hits. AID 1907;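 further: 0% = vehicle and 100% = reference cytotoxic drug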
# * marks the source's active call; other numbers are inactive results; . = no result given. Unless noted, no stated cut-off is given here; in the data, active means inhibition above about 22%; inactive means the rest.
SMILES,BaF3 parental,Ba/F3 V617F tox,IEC-6 tox-1,KLF5 inh,APP transl inh,KLF5 inh confirm,IEC-6 tox-2,IEC-6 tox confirm,others
CCC(COC(=O)NC)NC(=O)Oc1ccccc1 (configuration not stated),1,-1,-5,4,6,.,.,.,
O=C(Nc1ccc(OC(=O)N2CCCC2)cc1)N1CCOCC1,4,0,0,7,4,.,.,.,
COC1=CCC2([N+](=O)[O-])CN(C)CC1([N+](=O)[O-])C2 (configuration not stated),5,-2,-2,-14,2,.,.,.,
CCOC(=O)c1c(C=O)c2ccccc2n1Cc1ccccc1,.,.,-1,-41,.,.,.,.,
N#CC12CNCC1CN=N2 (configuration not stated),2,-2,-2,-7,.,.,.,.,
C=C1[C@@H](C)[C@H]2[C@H](Cc3ccccc3)NC(=O)[C@]23OC(=O)/C=C/[C@H](O)CCC[C@@H](C)C/C=C/[C@H]3[C@@H]1O,48*,44*,87*,32,54*,.,.,85*,
CC(=O)N1N=C2C3CCN(CC3)C2C1c1ccc(Br)cc1 (configuration not stated),1,1,-6,-17,.,.,.,.,
CC(C)(C)c1ccc(CSc2cnn(C(C)(C)C)c(=O)c2Cl)cc1,.,.,30*,44,.,.,.,17,
CC(=O)O[C@H]1C(=O)[C@@]2(C)C([C@H](OC(=O)c3ccccc3)[C@]3(O)C[C@H](OC(=O)[C@H](O)[C@@H](NC(=O)Cc4ccccc4)c4ccccc4)C(C)=C1C3(C)C)[C@]1(OC(C)=O)CO[C@@H]1C[C@@H]2O (some centres not stated),.,.,91*,54,.,.,.,86*,
CN1C(=O)C(=Cc2ccc(OCCN(C)c3ccccn3)cc2)C(=O)N(C)C1=O,3,0,-4,8,-27,.,.,.,
O=C(O)c1cccc2nc3ccccc3nc12,7,1,40*,-26,2,.,.,16,
COc1cc2c(c(OC)c1OC)-c1ccc(O)c(=O)cc1C(NC(C)=O)CC2 (configuration not stated),.,.,94*,73*,.,89*,91*,83*,
CN(C(=O)Oc1cccc2cccnc12)c1ccccc1,3,-3,-2,-27,0,.,.,.,
CN1/C(=C\C=C\C2=[N+](C)c3ccc4ccccc4c3C2(C)C)C(C)(C)c2ccccc21,95*,99*,74*,71*,95*,116*,77*,80*,
CC(CN(C)C1CCN(C)CC1)c1ccccc1 (configuration not stated),.,.,-2,-27,.,.,.,.,
Cc1cc(C)c(S(=O)(=O)NCC2CCC(C(=O)N3CCC4(CC3)OCCO4)CC2)c(C)c1 (configuration not stated),11,5,3,11,-10,.,.,.,
O=C1C(=O)c2ccccc2-c2ccccc21,102*,100*,103*,106*,58*,114*,101*,.,
Cc1nc2c(=O)n(C)c(=O)nc-2n(C)n1,101*,99*,102*,105*,6,115*,96*,96*,
CCOC(=O)C(O)(c1ccc(N(CC)C(=O)COc2ccccc2)cc1)C(F)(F)F (configuration not stated),4,-4,2,-3,9,.,.,.,
C[C@H]1CCC/C=C/C2C[C@H](O)CC2[C@H](O)/C=C/C(=O)O1 (some centres not stated),6,38*,99*,101*,91*,110*,102*,102*,BaF3 tox 2=107*;JAK2V617F conf=78*
CC1CCC/C=C/C2CC(O)CC2C(O)/C=C/C(=O)O1 (configuration not stated),0,62*,101*,94*,94*,110*,102*,100*,BaF3 tox 2=103*;JAK2V617F conf=67*
O=C(Nc1ccc(OC(=O)N2CCCCC2)cc1)N1CCOCC1,-2,-1,-5,68*,52*,4,-7,.,

# Screening data (PubChem BioAssay)
